The nature of experiment [1]: qHTS assay to identify small molecule antagonists of the glucocorticoid receptor (GR) signaling pathway - cell viability counter screen (AID 720693). Note: nearly all actives have a fitted effect of over 55% in size. On the technique in general: qHTS replaces the single test concentration by a dilution series.
Experiment [2] is described as follows: qHTS assay for identifying genotoxic compounds that show differential cytotoxicity against isogenic chicken DT40 cell lines with known DNA damage response pathways - wild type cell line (AID 743012). Note: nearly all actives have a fitted effect of over 60% in size. Note: potency is the fitted concentration of half-maximal effect. The method in brief: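 Wild type DT40, 300 cells/well, ~0.5 h settle at 37 C/5% CO2; compounds in DMSO added by pintool; 40 h at 37 C/5% CO2; CellTiter-Glo, 30 min RT; luminescence.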

Experiment [3] can be described thus: qHTS assay for identifying genotoxic compounds that show differential cytotoxicity against isogenic chicken DT40 cell lines with known DNA damage response pathways - Rad54/Ku70 mutant cell line (AID 743015). Note: nearly all actives have a fitted effect of over 60% in size. Note: potency is the fitted concentration of half-maximal effect.
Experiment [4] can be described thus: qHTS assay to identify small molecule antagonists of the androgen receptor (AR) signaling pathway - cell viability counter screen (AID 743033; note: nearly all actives have a fitted effect of over 45% in size).
The target in experiment [5] is Androgen receptor (Homo sapiens) (UniProt P10275). The experiment can be described thus: qHTS assay to identify small molecule agonists of the androgen receptor (AR) signaling pathway (AID 743036; active = well fitted activation curve with a large enough effect in the signal ratio in the repeat runs, with a control signal flat, not every such curve was filed as active; inconclusive = weak or mixed curves, or effect the other way; inactive = no such curve, though single readings can be large or run the other way; the % refers to the signal ratio). The method in brief:
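Quantitative HTS of the Tox21 10K library in HEK293 cells bearing a stably integrated UAS-controlled beta-lactamase reporter. Compound exposure lasted 16 h at 37C. Reporter activity was detected by FRET substrate fluorescence after 2 h at room temperature.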

Experiment [6] has the same target. The experiment can be described thus: qHTS assay to identify small molecule agonists of the androgen receptor (AR) signaling pathway using the MDA cell line (AID 743040; note: nearly all actives have a fitted effect of over 20% in size). In a few lines:
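MDA-kb2 breast carcinoma cells carrying MMTV-luciferase (responsive to AR and GR), plated 5 h then treated 16 h with compounds at 37C, 0% CO2. Read-out was ONE-Glo luminescence after 30 min at room temperature.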

Experiment [7] can be described thus: qHTS assay to identify small molecule antagonists of the androgen receptor (AR) signaling pathway using the MDA cell line - cell viability counter screen (AID 743041; note: nearly all actives have a fitted effect of over 45% in size). The method in brief: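 MDA-kb2 AR-luc cells (MMTV-luciferase, AR/GR responsive) treated with compounds plus R1881 agonist for 16 h at 37C. CellTiter-Fluor added at 15.5 h; fluorescence read after 30 min in the same wells.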

Experiment [8] concerns the target Androgen receptor (Homo sapiens) (UniProt P10275). As to the kind of experiment: qHTS assay to identify small molecule antagonists of the androgen receptor (AR) signaling pathway using the MDA cell line (AID 743042; note: nearly all actives have a fitted effect of over 55% in size). In a few lines:
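MDA-kb2 breast carcinoma cells carrying MMTV-luciferase (AR/GR responsive) were co-treated with compounds and the agonist R1881 for 16 h at 37C. Inhibition read as ONE-Glo luminescence; CellTiter-Fluor fluorescence measured in parallel for cytotoxicity.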

Experiment [9] is described as follows: qHTS assay to identify small molecule antagonists of the estrogen receptor alpha (ER-alpha) signaling pathway - cell viability counter screen (AID 743074; calls by dose curve;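 note: HEK293 cells carrying ER-alpha-UAS-bla reporter stimulated with 17beta-estradiol; nearly all actives have a fitted effect of over 45% in size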).
Experiment [10] is described as follows: qHTS assay to identify small molecule antagonists of the estrogen receptor alpha (ER-alpha) signaling pathway using the BG1 cell line - cell viability counter screen (AID 743081).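 Note: compound given together with 17beta-estradiol as the ER stimulus; series mostly up to about 70 µM; nearly all actives have a fitted effect of over 45% in size.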
The next experiment addresses Aromatase (Homo sapiens) (UniProt P11511). The experiment can be described thus: qHTS assay to identify aromatase inhibitors (AID 743083). Note: series mostly up to about 70 µM; nearly all actives have a fitted effect of over 55% in size.
In experiment [11] the target is Androgen receptor (Homo sapiens) (UniProt P10275). The experiment can be described thus: qHTS assay to identify small molecule antagonists of the androgen receptor (AR) signaling pathway (AID 743035; active = well fitted inhibition curve with a large enough effect in the signal ratio in the repeat runs, not every such curve was filed as active; inconclusive = weak or mixed curves, or effect the other way; inactive = no such curve, though single readings can be large or run the other way; the % refers to the signal ratio; note: potency is the fitted concentration of half-maximal effect). In a few lines:
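Fluorescence from a beta-lactamase FRET substrate (LiveBLAzer B/G, 2 h, room temperature) measured inhibition of R1881-stimulated signaling in GeneBLAzer AR-UAS-bla HEK293 cells exposed to compound for 16 h at 37C.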

Experiment [12] can be described thus: qHTS assay to identify small molecule antagonists of the thyroid receptor (TR) signaling pathway - cell viability counter screen (AID 743064). Note: nearly all actives have a fitted effect of over 50% in size. Note: potency is the fitted concentration of half-maximal effect. In a few lines: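 Rat GH3 pituitary tumor cells stably expressing two TR response elements driving luciferase were plated, rested 4 h, then dosed with library compounds and T3 (1 nM final). After 23.5 h at 37 °C, CellTiter-Fluor was added for 30 min and fluorescence recorded.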

The nature of experiment [13]: qHTS assay to identify small molecule antagonists of the thyroid receptor (TR) signaling pathway (AID 743065). Note: nearly all actives have a fitted effect of over 55% in size. Note: potency is the fitted concentration of half-maximal effect. In a few lines:
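GH3.TRE-Luc rat pituitary cells (two TREs driving luciferase) were dosed with compound, then stimulated with 1 nM T3 (final) for 23.5 h at 37 C. ONE-Glo luminescence was the read-out, with CellTiter-Fluor fluorescence as the cytotoxicity counter-screen.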

Experiment [14] relates to thyroid hormone receptor (rat, GH3 cells). As to the kind of experiment: qHTS assay to identify small molecule agonists of the thyroid receptor (TR) signaling pathway (AID 743066; calls by dose curve).
In experiment [15] the target is Estrogen receptor (Homo sapiens) (UniProt P03372). As to the kind of experiment: qHTS assay to identify small molecule antagonists of the estrogen receptor alpha (ER-alpha) signaling pathway (AID 743069; active = well fitted curve in the direction sought with a large enough effect in the signal ratio in the repeat runs, not every such curve was filed as active; inconclusive = weak or mixed curves, or effect the other way; inactive = no such curve, though single readings can be large or run the other way; the % refers to the signal ratio; note: potency is the fitted concentration of half-maximal effect). The method in brief:
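HEK293 ER-alpha-UAS-bla GripTite cells, held overnight in 2% charcoal-stripped FBS, 5,000 cells/well, preincubated 4 h, then compound plus 17beta-estradiol for 18 h at 37C. Beta-lactamase read by LiveBLAzer B/G FRET substrate, 2 h at room temperature.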

Experiment [16] has the same target. The experiment can be described thus: qHTS assay to identify small molecule agonists of the estrogen receptor alpha (ER-alpha) signaling pathway (AID 743075; calls by dose curve).
Experiment [17] shares this target. As to the kind of experiment: qHTS assay to identify small molecule agonists of the estrogen receptor alpha (ER-alpha) signaling pathway using the BG1 cell line (AID 743079). Note: nearly all actives have a fitted effect of over 20% in size.
The nature of experiment [18]: qHTS assay to identify small molecule antagonists of the estrogen receptor alpha (ER-alpha) signaling pathway using the BG1 cell line (AID 743080; calls by dose curve;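 note: BG1 cells stimulated with 17beta-estradiol alongside compound; nearly all actives have a fitted effect of over 25% in size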; note: potency is the fitted concentration of half-maximal effect). The method in brief:
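Seeding, 24 h rest, compound transfer from DMSO, 17beta-estradiol addition, 21.5 h incubation, CellTiter-Fluor (30 min, 37 C), then ONE-Glo (30 min, room temperature): this sequence was run on BG1-Luc-4E2 reporter cells.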

The nature of experiment [19]: qHTS assay for identifying genotoxic compounds that show differential cytotoxicity against isogenic chicken DT40 cell lines with known DNA damage response pathways - Rev3 mutant cell line (AID 743014). Note: nearly all actives have a fitted effect of over 55% in size. Note: potency is the fitted concentration of half-maximal effect.

Values joined by “and” are separate entries in the source; they are usually repeats but may differ in a detail not shown here. Identical values can stand only once. Some compounds were tested as several samples or in several runs, with calls that do not always agree. Active and inactive are the calls of the source. Unless noted, calls come from the whole dose curve; as a rule, active = well fitted curve in the direction sought with a large enough effect in the repeat runs; inconclusive = weak or mixed curves; inactive = no such curve, though single readings can be large; an effect the other way counts as inactive or inconclusive.

Chain of Aromatase (Homo sapiens) (P11511 whole entry, looked up): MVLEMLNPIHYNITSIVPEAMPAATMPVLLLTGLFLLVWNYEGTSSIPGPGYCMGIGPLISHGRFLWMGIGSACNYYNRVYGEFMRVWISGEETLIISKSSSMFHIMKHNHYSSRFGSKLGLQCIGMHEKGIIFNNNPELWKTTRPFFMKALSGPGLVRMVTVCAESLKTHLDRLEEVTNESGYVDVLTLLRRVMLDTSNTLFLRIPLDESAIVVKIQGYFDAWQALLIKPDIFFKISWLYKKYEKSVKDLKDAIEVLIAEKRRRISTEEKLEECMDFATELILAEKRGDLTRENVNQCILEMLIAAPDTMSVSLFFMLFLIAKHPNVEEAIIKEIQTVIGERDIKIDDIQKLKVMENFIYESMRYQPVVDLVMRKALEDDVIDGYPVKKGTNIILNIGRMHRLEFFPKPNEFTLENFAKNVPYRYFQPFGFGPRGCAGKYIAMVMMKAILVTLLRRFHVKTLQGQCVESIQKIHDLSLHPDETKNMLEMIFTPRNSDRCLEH
Chain of Androgen receptor (Homo sapiens) (P10275 whole entry, looked up): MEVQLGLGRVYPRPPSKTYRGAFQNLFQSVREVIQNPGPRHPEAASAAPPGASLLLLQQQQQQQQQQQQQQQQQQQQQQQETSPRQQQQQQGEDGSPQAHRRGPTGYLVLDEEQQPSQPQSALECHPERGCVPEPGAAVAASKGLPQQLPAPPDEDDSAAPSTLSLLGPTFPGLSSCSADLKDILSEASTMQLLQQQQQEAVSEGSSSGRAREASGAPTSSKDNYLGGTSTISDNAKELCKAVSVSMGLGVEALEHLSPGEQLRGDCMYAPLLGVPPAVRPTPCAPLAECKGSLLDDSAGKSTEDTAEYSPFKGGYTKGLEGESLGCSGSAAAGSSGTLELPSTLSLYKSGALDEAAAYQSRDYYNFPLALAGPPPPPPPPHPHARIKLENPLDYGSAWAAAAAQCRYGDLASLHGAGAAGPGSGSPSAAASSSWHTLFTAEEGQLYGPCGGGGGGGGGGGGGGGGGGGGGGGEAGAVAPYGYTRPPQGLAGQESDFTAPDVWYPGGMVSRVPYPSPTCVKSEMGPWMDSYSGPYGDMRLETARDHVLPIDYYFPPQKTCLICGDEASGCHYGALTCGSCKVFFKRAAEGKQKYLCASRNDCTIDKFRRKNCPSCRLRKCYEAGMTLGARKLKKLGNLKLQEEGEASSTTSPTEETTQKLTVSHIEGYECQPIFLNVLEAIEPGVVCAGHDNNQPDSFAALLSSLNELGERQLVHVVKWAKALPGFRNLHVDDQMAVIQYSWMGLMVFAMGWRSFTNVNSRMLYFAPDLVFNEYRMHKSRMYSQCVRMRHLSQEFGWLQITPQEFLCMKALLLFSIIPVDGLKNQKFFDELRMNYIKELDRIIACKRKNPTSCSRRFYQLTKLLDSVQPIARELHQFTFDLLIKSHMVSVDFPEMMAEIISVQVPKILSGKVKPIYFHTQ
Chain of Estrogen receptor (Homo sapiens) (P03372 whole entry, looked up): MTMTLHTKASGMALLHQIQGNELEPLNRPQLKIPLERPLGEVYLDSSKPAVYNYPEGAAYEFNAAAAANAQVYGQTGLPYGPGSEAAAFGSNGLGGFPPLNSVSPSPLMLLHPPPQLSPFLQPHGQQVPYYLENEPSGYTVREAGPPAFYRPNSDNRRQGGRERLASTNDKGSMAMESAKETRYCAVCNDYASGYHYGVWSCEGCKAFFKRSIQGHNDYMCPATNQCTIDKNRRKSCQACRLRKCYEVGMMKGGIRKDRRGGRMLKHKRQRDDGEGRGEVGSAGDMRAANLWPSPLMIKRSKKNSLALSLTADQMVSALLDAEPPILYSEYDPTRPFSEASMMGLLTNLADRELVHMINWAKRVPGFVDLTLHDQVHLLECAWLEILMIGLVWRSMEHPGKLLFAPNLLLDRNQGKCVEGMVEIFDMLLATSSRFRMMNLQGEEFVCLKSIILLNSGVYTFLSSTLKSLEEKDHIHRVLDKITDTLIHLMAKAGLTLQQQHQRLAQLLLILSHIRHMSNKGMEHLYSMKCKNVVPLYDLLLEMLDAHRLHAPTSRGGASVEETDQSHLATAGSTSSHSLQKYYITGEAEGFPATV

With `O=C1OC(c2ccc(O)cc2)(c2ccc(O)cc2)c2ccccc21`, the Potency result (in experiment [1]; in experiment [6]; in experiment [7]; in experiment [8]; in experiment [10]; with Aromatase (Homo sapiens)) was “inactive” each time. The figures for the Potency in [2] and in experiment [3] were 38.3 µM (active) and 27.1 µM (active), respectively. Moreover, the molecule was classed as inactive in [4], in experiment [5] and in experiment [9].

Consider `Cc1cccc(Nc2cc(Cl)nc(SCC(=O)O)n2)c1C`, for which the Potency entry in experiment [1], in [2], in [3], in experiment [11], in [6] and in experiment [7] was “inactive” in each case. Further, the Potency result in experiment [8], in experiment [12], in experiment [13], in [15], in experiment [16] and in [17] was “inactive” each time. Besides, the Potency entry (in experiment [18]; in experiment [10]; with Aromatase (Homo sapiens)) was “inactive” throughout. Besides, the molecule was called inactive in [4], in experiment [14] and in experiment [9].

As for `COC1=CC(=O)C[C@@H](C)[C@]12Oc1c(Cl)c(OC)cc(OC)c1C2=O`, the Potency result in experiment [1], in experiment [7], in experiment [16], in experiment [17], in experiment [18] and in experiment [10] was “inactive” throughout. The Potency in [2] is 26.6 µM (active) and 54 µM (active) and 27.3 µM (active); in [19], 30.4 µM (active) and 30.6 µM (active); in experiment [3], 30.4 µM (active) and 27.3 µM (active); in experiment [13], 11.9 µM (active) and 27.1 µM (active) and 27.3 µM (active); in [15], 10.7 µM [inconclusive] (active) and 5.45 µM [inconclusive] (active) and 6.92 µM [inhibitor] (active). Further, the molecule was called inactive in [4], in [14] and in experiment [9].

On to `COCC(C)N` (stereo unspecified), for which the Potency entry in [1], in [2], in experiment [3], in experiment [11], in experiment [6] and in [7] was “inactive” in each case. The Potency entry in experiment [8], in experiment [12], in experiment [13], in experiment [15], in [16] and in experiment [17] was “inactive” throughout. Moreover, the Potency entry (in [18]; in experiment [10]; with Aromatase (Homo sapiens)) was “inactive” throughout. For the same molecule, the call in [4], in experiment [5], in [14] and in [9] was inactive.

In the case of `COc1cc2c(c(OC)c1OC)-c1ccc(OC)c(=O)cc1[C@@H](NC(C)=O)CC2`, the Potency entry in experiment [1], in [6], in experiment [7], in [8], in experiment [16] and in experiment [17] was “inactive” in each case. Besides, the Potency entry (in experiment [10]; in the experiment with Aromatase (Homo sapiens)) was “inactive” in each case. Moreover, the Potency in experiment [2] is 66.8 nM (active) and 13.5 nM (active) and 7.7 nM (active); in experiment [3] it was 84.1 nM (active) and 10.7 nM (active) and 7.7 nM (active); in [11], 60.1 nM (active); in [12], 1.19 µM (active) and 172 nM (active); in experiment [13], 531 nM (active) and 135 nM (active) and 96.9 nM (active); in experiment [15], 15.3 nM [inhibitor] (active) and inactive. Besides, the Potency in experiment [18] is 119 nM (active) and 42.7 nM (active) and 86.3 nM (active). Also, the molecule was classed as inactive in [4], in [14] and in experiment [9].

`O=C(O)Cc1cccc2ccccc12`: the Potency entry in experiment [1], in experiment [2], in experiment [19], in [3], in experiment [7] and in experiment [12] was “inactive” each time. The Potency result (in experiment [13]; in [10]; with Aromatase (Homo sapiens)) was “inactive” throughout. Moreover, the outcome in experiment [4], in experiment [14] and in experiment [9] was inactive.

As for `N[C@@H](Cc1c[nH]c2ccccc12)C(=O)O`, the Potency result in [1], in experiment [2], in [19], in experiment [3], in [7] and in experiment [12] was “inactive” each time. For the same molecule, the Potency result (in experiment [13]; in [10]; in the experiment with Aromatase (Homo sapiens)) was “inactive” each time. Further, the outcome in experiment [4], in [14] and in experiment [9] was inactive.

Regarding `CC(C)CC(C)CC(O)CC(C)C` (stereo unspecified), the Potency result in experiment [1], in experiment [2], in [19], in experiment [3], in experiment [7] and in experiment [12] was “inactive” in each case. Moreover, the Potency entry (in experiment [13]; in experiment [10]; with Aromatase (Homo sapiens)) was “inactive” each time. Besides, the call in experiment [4], in experiment [14] and in [9] was inactive.

The values are drawn from PubChem BioAssay (Tox21).
